The values that follow come from PubChem BioAssay.

Activity calls are given as the source filed them.

Assay [1] can be described thus: A549 cell viability effects, profiling panel, calcein-AM fluorescence, 48 h, basal (AID 1162). Conditions: higher = more signal.
The nature of assay [2]: adipocyte viability effects, profiling panel, cell-based, 3T3-L1 adipocytes, calcein-AM fluorescence, 48 h, basal (AID 1163). Conditions: 3T3-L1 adipocytes viability, higher = more signal.
The nature of assay [3]: HepG2 cell viability effects, profiling panel, calcein-AM fluorescence, 48 h, basal (AID 1164). The settings on record: higher = more signal.
Assay [4] can be described thus: MM1S cell viability effects, profiling panel, calcein-AM fluorescence, 48 h, basal (AID 1165).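 Further: viability of MM1S multiple myeloma cells under basal unstimulated conditions.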 The settings on record: higher = more signal.
The nature of assay [5]: basal RPMI8226 viability, no added stimulus, profiling panel, cell-based, calcein-AM fluorescence, 48 h, PK04 Diversity Set (AID 1166).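 Further: cells grown under basal conditions without added stimulus.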 The settings on record: RPMI8226 myeloma viability, higher = more signal.
Assay [6] in a line: basal HepG2 mitochondrial membrane potential changes, profiling panel, cell-based, JC-1 fluorescence, 24 h, 100 nL compound (AID 1167). The settings on record: higher = more signal.
Assay [7] in a line: basal 3T3-L1 adipocyte mitochondrial potential changes, profiling panel, cell-based, JC-1 fluorescence, 3T3-L1 adipocytes, 24 h, 100 nL compound (AID 1168). Conditions: JC-1 mitochondrial fluorescence, higher = more signal, called active from +8 up or from −8 down.
A short description of assay [8]: basal RPMI8226 mitochondrial membrane potential changes, profiling panel, cell-based, JC-1 fluorescence, 24 h, 100 nL compound (AID 1169). The settings on record: RPMI8226 myeloma, JC-1 mitochondrial potential fluorescence, higher = more signal.
Assay [9] in a line: basal MM1S mitochondrial membrane potential changes, profiling panel, cell-based, JC-1 fluorescence, 24 h, 100 nL compound (AID 1170). The settings on record: higher = more signal.
Assay [10] can be described thus: A549 lung cancer cell viability effects, profiling panel, resazurin fluorescence, 24 h, PK04 Diversity Set (AID 1171). Conditions: higher = more signal, called active from +8 up or from −8 down. (In general: The colour change of resazurin is a common sign of viable cells or microbes.)
Further: test concentration not given here.

Turning to `CC(C)C(=C=CC[C@@H](O)c1cccc(OCCO)c1)C[C@@H](O)c1ccccn1`, the z-score in assay [1] was -0.171; in [2] it was -0.142; in [3], -0.295; in assay [4] it was -0.0369; in [5], 0.128; in assay [6] it was -0.0286. The z-score in assay [7] was -0.425 (inactive); in assay [8], -0.387; in assay [9], -0.753; in assay [10], 1.22 (inactive).
For `C=CCC(OC(C)=O)[C@@H]1[C@@H](N(Cc2ccc(-c3ccccc3)cc2)C(=O)Cc2ccc(F)cc2)c2cc(OCCCO)ccc2N1C(=O)Cc1ccc2ccccc2c1` (stereo not given in full), the z-score is 0.234 in [1]; -0.246 in assay [2]; 0.646 in assay [3]; -0.177 in assay [4]; 0.0473 in [5]; 2.19 in [6]. Moreover, the z-score was -0.321 (inactive) in assay [7], -0.909 in [8], 0.89 in assay [9] and 1.05 (inactive) in assay [10].
As for `O=C1C2C=CC(C(O)c3ccc(I)cc3)N(Nc3ccccc3)C2C(=O)N1c1ccccc1` (stereo not given), the z-score in assay [1] was 0.0685; in assay [2], -0.748; in assay [3], 0.1; in assay [4], 0.196; in assay [5], -0.311; in [6], -2.3. The z-score in assay [7] was -1.3 (inactive); in assay [8], -0.865; in assay [9], -0.603; in [10], -0.393 (inactive).
With `O=C1C2C=CC(C(O)c3cccc(O)c3)N(Nc3ccccc3)C2C(=O)N1c1ccccc1` (stereo not given), the z-score in [1] was -0.671; in [2], -0.096; in assay [3], -1.22; in assay [4], -0.109; in [5], -0.444; in [6], -2.04. The z-score in [7] was 0.166 (inactive); in [8] it was -0.0193; in [9] it was -1.37; in [10] it was -0.224 (inactive).
In the case of `Cc1nc2cc(Br)ccc2c(=O)n1Cc1cccc(O)c1`, the z-score was -0.508 in assay [1]; -0.396 in assay [2]; 0.454 in assay [3]; -0.301 in assay [4]; 0.244 in assay [5]; -0.0434 in assay [6]. Further, the z-score is 1.62 (inactive) in assay [7], -0.536 in [8], -0.432 in [9] and 0.246 (inactive) in assay [10].
On to `CC(C)C(=C=CC[C@@H](O)c1cccc(OCCO)c1)C[C@@H](O)COCc1ccccc1`, for which the z-score in [1] is 1.05; in [2] it was 1.32; in assay [3], 0.512; in assay [4] it was 0.0108; in [5], 0.442; in [6], 0.427. Further, the z-score in assay [7] was 0.686 (inactive); in assay [8], 0.46; in assay [9], -0.794; in assay [10], 0.151 (inactive).
Regarding `COC(=O)[C@@]1(Cc2ccc(OC)cc2)[C@H]2c3cc(C(=O)N4CCCC4)n(Cc4ccc(S(C)(=O)=O)cc4)c3C[C@H]2CN1C(=O)c1ccccc1`, the z-score in assay [1] was -0.112; in assay [2] it was 0.842; in assay [3] it was 0.47; in [4], 0.137; in assay [5], -0.403; in [6], 2.63. Moreover, the z-score is -0.606 (inactive) in [7], -0.7 in assay [8], -1.15 in [9] and 0.105 (inactive) in [10].
